# LASV entry inh: inhibitors of Lassa virus binding or cell entry; AID 540256; Lassa virus pseudotype entry inhibition, cell reporter; Potency, µM (series often up to 37.9 µM), without a hit: at the top dose activity change, negative = inhibition, hits mostly inhibitors; actives 1.2% (n = 300,000); calls by dose curve; tested in HEK293 cells; note: potency is the fitted concentration of half-maximal effect; % is set by controls: 0 for no effect and ±100 for the full control effect; nearly all actives have a fitted effect of over 50% in size
# MARV entry inh: inhibitors of Marburg virus binding or cell entry; Marburg virus pseudotyped entry inhibition, cell reporter; Potency, µM (top dose mostly 37.8 µM), inactives show at the top dose activity change, negative = inhibition, actives largely listed as inhibitors; actives 1.8% (n = 300,000); AID 540276; calls by dose curve; tested in HEK293 cells; note: potency is the fitted concentration of half-maximal effect; % is set by controls: 0 for no effect and ±100 for the full control effect
# SARS PLpro yeast: blocks SARS-CoV papain-like protease in a yeast assay. actives 0.19% (n = 330,000). S. cerevisiae expressing SARS-CoV PLpro, growth rescue. Potency, µM (highest dose often 32.9 µM), for the others: top-dose activity, positive = growth rescue, actives largely listed as activators. AID 485353; calls by dose curve; note: potency is the fitted concentration of half-maximal effect; 0% is about no effect; nearly all actives have a fitted effect of over 55% in size
# HCMV inh: blocks human cytomegalovirus replication | HFF cells, HCMV-luciferase reporter, 72 h; active compounds read low | activity change, negative = inhibition, % at 57.5 µM | actives 4.5% (n = 410,000) | AID 1259415; in the data active = activity change below about -60%; inconclusive = no clear call, values can overlap the other calls; inactive = above about -39%; note: % is set by controls: 0 for no effect and ±100 for the full control effect
#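 Two-dose cell screen: HFF monolayers treated with compounds and infected with luciferase-expressing HCMV at 1 PFU/cell, 72 h at 37C, then lysed for luciferase measurement.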
# HCV inhibitor: blocks hepatitis C virus. Potency, µM (titrated, usually from 41.8 µM), for the others: top-dose activity change, negative = inhibition, actives largely listed as inhibitors. Huh7.5.1 HCVcc-Cre infection, luciferase reporter, 44 h. actives 3.4% (n = 340,000); active = well fitted inhibition curve with a large enough effect; inconclusive = small, poorly fitted or top-dose-only effect, or another doubt; inactive = no such curve, though single readings can be large or run the other way; note: potency is the fitted concentration of half-maximal effect; % is set by controls: 0 for no effect and ±100 for the full control effect
#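 A cell-based infection assay in which seeded cells (1,000 per well) receive test compound after 4 h, are inoculated with HCVcc-Cre at approximately 0.5 moi, and are incubated 44 h before luminescence detection.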
# FMDV antiviral: foot and mouth disease virus antiviral activity; FMDV antiviral cell-based qHTS; actives 1.2% (n = 410,000); Potency, µM (doses to about 57.9 µM), for inactives: at the highest dose activity change, negative = inhibition, most hits filed as inhibitors; calls by dose curve; tested in HEK293T cells; note: read-out not given here; potency is the fitted concentration of half-maximal effect; % is set by controls: 0 for no effect and ±100 for the full control effect; nearly all actives have a fitted effect of over 45% in size
# Numbers without * were called inactive; ? = inconclusive; . = no result given; + = active, no number; ! = not active in a repeat; [ ] = remark or other dose. Most compounds without a hit are left out; they make up all but 8% or so of the library.
SMILES,LASV entry inh,MARV entry inh,SARS PLpro yeast,HCMV inh,HCV inhibitor,FMDV antiviral
COc1ccc(CC(=O)Nc2nc(-c3ccc(OC)c(OC)c3)cs2)cc1OC,?,?,-3%,-34,5.6µM*,?
Cc1ccc(-n2nc3c(N4CCC(C(=O)NCCc5cccs5)CC4)nnc(C)c3c2C)cc1,.,.,28%,-83*,?,25µM*
CC(C)(CO)Cc1cc(C(C)(C)C)c(O)c(C(C)(C)C)c1,-24%,?,.,-12,?,-2%
CCCc1nn(C)c2c1[C@@H](c1cccnc1)C(C#N)=C(N)O2,.,-4%,.,.,.,.
CCOC(CNC(=O)CN1C(=O)COc2ccc(S(=O)(=O)N3CCOCC3)cc21)OCC,.,.,0%,+,14%,0%
CN(C)S(=O)(=O)N1CCN(CC(O)COc2ccc3cc(Br)ccc3c2)CC1 (centres undefined),0%,?,-6%,-13,32µM*,-29%
CCc1nc2sc3c(O)cc(=O)[nH]c3c2cc1C,0%[46.1 µM],3%[46.1 µM],4%,-81*,2%,-1%
Cc1cc(=O)c2cc(C(=O)Nc3ccc(C)c(C)c3)ccc2[nH]1,19%[46.1 µM],?,.,-7,.,16%
COc1ccccc1C(=O)NCCn1cc(SCC(=O)Nc2cc(C)on2)c2ccccc21,?,-13%,7%,-39,32µM*,-21%
Cc1ccc(NC(=O)c2c(NC(=O)C(F)(F)F)sc3c2CCCCC3)cc1,?,.,.,-100*,.,?
CCCc1cc(C(=O)N/N=C/c2ccc(CC)s2)c2ccccc2n1,-9%,?,1%,5,?,?
O=C(CN1C(=O)COc2ccc(S(=O)(=O)N3CCCC3)cc21)NCCc1ccc(Cl)cc1,3%[46.1 µM],.,.,-73*,.,8%
OC(c1cccnc1)c1ccc2c(c1)CN(Cc1ccc(-c3ccccc3Cl)o1)CCO2 (centres undefined),.,.,.,.,.,2%
O=C(Nc1cccc(Cl)c1)c1ccc2c(=O)n3c(nc2c1)CCCCC3,?,?,0%,-26,8.9µM*,-38%
CCC(C)c1ccc(C(CC)NC(=O)C2CCCO2)cc1 (centres undefined),.,.,3%,-37,10µM*,?
O=C(COc1ccccc1Cl)Nc1nc2c(s1)CCCC2,?,?,.,-25,.,39%
Cc1ccc(NC(=O)Nc2cccnc2)cc1NC(=O)Nc1cccnc1,.,.,1%,?,11µM*,?
Cc1ccc(CC(=O)NCC(O)c2ccccc2)cc1 (centres undefined),13%,5%,1%,26,-6%,22%
c1ccc(OCCSc2nnnn2C2CCCCC2)cc1,14µM*,-5%,-3%,87,6%,-22%
CCc1ccc(OCCCCCn2ccnc2)cc1,-11%,-30%,-5%,?,?,-12%
COc1ccc(N(Cc2nc3cc(C)c(C)cc3[nH]2)Cc2nc3cc(C)c(C)cc3[nH]2)cc1,.,.,.,20,.,.
O=S(=O)(Nc1cccc(-c2ccc(N3CCCCCC3)nn2)c1)c1ccccc1Cl,.,.,0%,-76*,11µM*,7%
O=C1N=C(N2CCOCC2)S/C1=C\c1ccc(-c2ccccc2Cl)o1,-1%,?,12%,20,-11%,9%
CCOC(=O)NNC(=O)CCn1c2c(c3ccccc31)CCCC2,.,.,0%,-89*,?,-5%
CC(=O)N1CCN(Cc2nc3cc(NC(=O)Cn4nc(C)c5ccccc5c4=O)ccc3n2C)CC1,5%,16%,-6%,-1,20%,-3%
SMILES,LASV entry inh,MARV entry inh,SARS PLpro yeast,HCMV inh,HCV inhibitor,FMDV antiviral
O=C(O)c1ccccc1NC(=O)N1c2ccccc2Sc2ccccc21,12%[46.1 µM],.,.,-5,.,9%
Cc1ccc(NC(=O)C2CCCN(S(=O)(=O)c3ccc4c(c3)oc(=O)n4C)C2)cc1Cl (centres undefined),15%[46.1 µM],6%[46.1 µM],.,14,.,?
COc1ccccc1Oc1ccc(-c2cnc3ccccc3n2)cc1[N+](=O)[O-],?,?,-1%,-87*,?,1%
COc1ccc(/C=C/C(=O)OC2CCCN(C)C2)cc1 (centres undefined),.,.,-2%,44,9%,3%
c1ccc(N2CCN(c3nc(NCc4ccco4)c4ccccc4n3)CC2)cc1,?,?,-4%,-6,1µM*,28µM*
COCCNC(=O)C1(C)CCN(C(=O)c2ccc3c(c2)C(C)(C)CCC3(C)C)C1 (centres undefined),.,.,.,-9,.,4%
COC(=O)c1c(NC(=O)c2c(OC)cccc2OC)sc2c1C(C(=O)OC)CC2 (centres undefined),.,.,-1%,-65*,?,-9%
COc1cccc(C(=O)/C=C/Nc2cc(C)ccc2O)c1,-14%,?,-16%,-79*,2.2µM*,20%
COc1ccc(CNC(=O)C2CCN(c3nnc(C)c4c(C)n(-c5ccc(C)cc5)nc34)CC2)cc1,-3%[46.1 µM],.,.,-107*,.,-22%
CC1(C2CC2)NC(=O)N(CC(=O)Nc2ccccc2C#N)C1=O (centres undefined),-7%,20%[46.1 µM],1%,-26,-5%,11%
Cc1cnc(C(=O)Nc2c(-c3ccccc3)[nH][nH]c2=O)cn1,.,.,.,-10,.,-5%
Cc1ccc(-c2cc(C(=O)Nc3c(C)n(C)n(-c4ccccc4)c3=O)c3ccccc3n2)cc1,?,?,-3%,-63*,4%,?
O=C(Nc1nc(-c2ccccc2)cs1)c1ccco1,-1%[46.1 µM],-1%[46.1 µM],-5%,116,-21%,-1%
CCCCN1C(=O)C(O)(CC(=O)c2ccco2)c2cc(Br)ccc21 (centres undefined),?,?,1%,-75*,21%,-7%
Cc1ccccc1C(=O)Nc1cc(-c2cc(C(C)(C)C)oc2C)nn1C,-11%,?,-4%,-63*,?,-29%
Cc1ccc(/C=N/NC(=O)c2c(C)nc3ccc(Cl)cn23)cc1,.,.,.,25,.,.
CSc1ccc(-c2sc(Nc3ccccc3)n[n+]2-c2ccccc2)cc1,.,.,-2%,.,-30%,-13%
